Holding throughout (test): DAPPL (digital affinity profiling via proximity ligation, sequencing); 10 mM Tris-HCl pH 7.5, 50 mM NaCl, 1 mM DTT, 4% glycerol, room temperature, 30 min; GST-TFs on glutathione beads, 16-mer random dsDNA library, 0.1% formaldehyde crosslink after washing; high values mean tight binding
The target of assay [1] is T1, FLI1 (Homo sapiens, UniProt Q01543 1-452).
T1 sequence: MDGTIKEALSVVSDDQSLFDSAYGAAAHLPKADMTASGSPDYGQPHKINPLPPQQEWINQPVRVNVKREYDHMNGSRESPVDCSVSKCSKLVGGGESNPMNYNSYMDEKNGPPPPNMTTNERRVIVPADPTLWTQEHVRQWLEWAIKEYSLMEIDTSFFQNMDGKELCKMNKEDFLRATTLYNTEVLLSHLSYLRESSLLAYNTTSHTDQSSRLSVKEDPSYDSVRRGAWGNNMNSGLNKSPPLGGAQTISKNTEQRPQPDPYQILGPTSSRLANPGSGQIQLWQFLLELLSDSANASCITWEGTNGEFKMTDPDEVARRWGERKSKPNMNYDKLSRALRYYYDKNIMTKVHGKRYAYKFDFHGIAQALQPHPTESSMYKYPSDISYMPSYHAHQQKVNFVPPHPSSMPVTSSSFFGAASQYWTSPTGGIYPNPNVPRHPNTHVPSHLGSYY
To be noted: protein: recombinant; tags: N-terminal GST; dsDNA, one strand shown. The gist of the method: (§1)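 After expression in yeast as GST fusions, human transcription factors were bound to glutathione beads, DNA-barcoded and mixed with a tag-only sample. The pools were incubated with 200 nmole of a 16-mer random double-stranded DNA library in Tris/NaCl/DTT/glycerol buffer (30 min, room temperature), washed and crosslinked with 0.1% formaldehyde. Proximity ligation with BsaI/T4 ligase ran for 1 h at 37 °C, before PCR amplification and sequencing on an Illumina NextSeq500. Binding signal is a hexamer's read frequency for a factor divided by its frequency for the tag-only sample.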

Assay [2] deals with T2, ELK1 (Homo sapiens, UniProt P19419 1-428).
T2 sequence: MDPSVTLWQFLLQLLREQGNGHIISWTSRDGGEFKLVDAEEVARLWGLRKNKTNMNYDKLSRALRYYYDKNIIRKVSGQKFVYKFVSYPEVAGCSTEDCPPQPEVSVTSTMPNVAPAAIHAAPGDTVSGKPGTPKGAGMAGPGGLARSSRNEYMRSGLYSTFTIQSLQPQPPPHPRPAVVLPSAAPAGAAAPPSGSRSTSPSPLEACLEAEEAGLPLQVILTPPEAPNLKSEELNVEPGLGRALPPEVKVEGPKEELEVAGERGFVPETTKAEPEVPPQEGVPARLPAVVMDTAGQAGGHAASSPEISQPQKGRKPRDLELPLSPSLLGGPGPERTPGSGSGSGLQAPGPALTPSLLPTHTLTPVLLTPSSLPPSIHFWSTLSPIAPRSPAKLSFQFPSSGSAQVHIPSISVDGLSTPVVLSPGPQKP
Particulars: protein: recombinant; tags: N-terminal GST; dsDNA, one strand shown. A digest of the protocol: as §1

Assay [3] addresses T3, GABPA (Homo sapiens, UniProt Q06546 1-454).
T3 sequence: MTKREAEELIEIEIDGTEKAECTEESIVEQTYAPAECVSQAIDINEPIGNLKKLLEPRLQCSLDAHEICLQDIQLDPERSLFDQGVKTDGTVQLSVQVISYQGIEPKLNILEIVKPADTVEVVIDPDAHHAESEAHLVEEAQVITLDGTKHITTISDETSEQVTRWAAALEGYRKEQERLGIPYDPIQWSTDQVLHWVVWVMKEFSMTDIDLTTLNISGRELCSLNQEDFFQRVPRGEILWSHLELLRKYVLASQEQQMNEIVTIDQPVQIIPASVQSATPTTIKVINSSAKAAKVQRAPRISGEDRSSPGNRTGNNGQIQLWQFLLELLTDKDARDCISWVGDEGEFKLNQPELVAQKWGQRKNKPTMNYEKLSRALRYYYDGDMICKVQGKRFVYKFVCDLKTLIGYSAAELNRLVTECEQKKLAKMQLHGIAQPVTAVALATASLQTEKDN
To be noted: protein: recombinant; tags: N-terminal GST; dsDNA, one strand shown. A digest of the protocol:
as §1

In assay [4] the target is T4, ERG (Homo sapiens, UniProt P11308 1-479).
T4 sequence: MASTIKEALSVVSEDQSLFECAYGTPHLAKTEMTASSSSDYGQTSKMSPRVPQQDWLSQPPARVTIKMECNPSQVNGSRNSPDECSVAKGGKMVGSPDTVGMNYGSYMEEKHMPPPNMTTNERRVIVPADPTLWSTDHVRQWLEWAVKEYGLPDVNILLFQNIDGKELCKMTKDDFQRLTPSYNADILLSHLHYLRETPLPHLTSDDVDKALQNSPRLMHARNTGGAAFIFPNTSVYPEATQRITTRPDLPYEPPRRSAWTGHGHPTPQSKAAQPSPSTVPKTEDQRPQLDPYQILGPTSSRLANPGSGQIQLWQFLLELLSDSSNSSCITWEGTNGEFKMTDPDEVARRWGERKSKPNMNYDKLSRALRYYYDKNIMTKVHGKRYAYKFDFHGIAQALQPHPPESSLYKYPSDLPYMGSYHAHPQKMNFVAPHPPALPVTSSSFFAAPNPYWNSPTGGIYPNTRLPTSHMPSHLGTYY
Particulars: protein: recombinant; tags: N-terminal GST; dsDNA, one strand shown. A digest of the protocol: as §1

The target of assay [5] is ELF1 (Homo sapiens, UniProt P32519 1-619). To be noted: protein: recombinant; tags: N-terminal GST; dsDNA, one strand shown. A digest of the protocol:
as §1

The target in assay [6] is T5, EHF (Homo sapiens, UniProt Q9NZC4 1-300).
T5 sequence: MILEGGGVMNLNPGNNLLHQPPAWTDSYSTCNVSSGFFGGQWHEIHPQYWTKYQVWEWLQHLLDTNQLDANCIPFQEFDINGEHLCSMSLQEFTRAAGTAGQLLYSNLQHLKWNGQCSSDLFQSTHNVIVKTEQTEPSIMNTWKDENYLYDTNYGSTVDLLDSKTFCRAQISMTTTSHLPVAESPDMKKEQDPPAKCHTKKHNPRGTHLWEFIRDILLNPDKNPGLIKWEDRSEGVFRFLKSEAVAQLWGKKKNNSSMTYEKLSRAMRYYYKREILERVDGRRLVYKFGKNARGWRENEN
To be noted: protein: recombinant; tags: N-terminal GST; dsDNA, one strand shown. A digest of the protocol:
as §1

The target in assay [7] is SPI1 (Homo sapiens, UniProt P17947 1-270). Particulars: protein: recombinant; tags: N-terminal GST; dsDNA, one strand shown. A digest of the protocol:
as §1

Assay [8] has as its target SPIB (Homo sapiens, UniProt Q01892 1-262). To be noted: protein: recombinant; tags: N-terminal GST; dsDNA, one strand shown. A digest of the protocol:
as §1

Assay [9] deals with T6, ELK3 (Homo sapiens, UniProt P41970 1-407).
T6 sequence: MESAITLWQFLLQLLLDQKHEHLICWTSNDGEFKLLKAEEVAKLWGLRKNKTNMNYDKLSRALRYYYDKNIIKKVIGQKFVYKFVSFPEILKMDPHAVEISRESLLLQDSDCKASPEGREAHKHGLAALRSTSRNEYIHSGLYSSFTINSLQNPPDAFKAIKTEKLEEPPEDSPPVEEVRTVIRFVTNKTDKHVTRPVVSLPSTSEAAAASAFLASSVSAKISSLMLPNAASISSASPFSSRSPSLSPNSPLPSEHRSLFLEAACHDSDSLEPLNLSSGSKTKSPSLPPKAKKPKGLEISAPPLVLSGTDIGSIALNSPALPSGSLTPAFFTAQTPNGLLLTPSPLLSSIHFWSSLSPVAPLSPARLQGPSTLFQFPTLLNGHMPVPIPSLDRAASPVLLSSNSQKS
To be noted: protein: recombinant; tags: N-terminal GST; dsDNA, one strand shown. A digest of the protocol: as §1

Assay [10] addresses T7, FEV (Homo sapiens, UniProt Q99581 1-238).
T7 sequence: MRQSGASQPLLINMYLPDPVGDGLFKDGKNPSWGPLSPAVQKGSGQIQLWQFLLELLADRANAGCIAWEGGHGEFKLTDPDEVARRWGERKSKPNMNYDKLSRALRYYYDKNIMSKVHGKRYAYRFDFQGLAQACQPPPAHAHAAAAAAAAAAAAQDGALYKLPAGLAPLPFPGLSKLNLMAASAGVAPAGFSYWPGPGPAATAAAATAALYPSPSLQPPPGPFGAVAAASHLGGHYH
To be noted: protein: recombinant; tags: N-terminal GST; dsDNA, one strand shown. A digest of the protocol:
as §1

Assay [11] concerns the target ETV5 (Homo sapiens, UniProt P41161 1-510). To be noted: protein: recombinant; tags: N-terminal GST; dsDNA, one strand shown. A digest of the protocol:
as §1

Assay [12] addresses HSF1 (Homo sapiens, UniProt Q00613 1-529). To be noted: protein: recombinant; tags: N-terminal GST; chain copies: 3; dsDNA, one strand shown. The gist of the method: as §1
In assay [13] the target is T8, SPIC (Homo sapiens, UniProt Q8N5J4 1-248).
T8 sequence: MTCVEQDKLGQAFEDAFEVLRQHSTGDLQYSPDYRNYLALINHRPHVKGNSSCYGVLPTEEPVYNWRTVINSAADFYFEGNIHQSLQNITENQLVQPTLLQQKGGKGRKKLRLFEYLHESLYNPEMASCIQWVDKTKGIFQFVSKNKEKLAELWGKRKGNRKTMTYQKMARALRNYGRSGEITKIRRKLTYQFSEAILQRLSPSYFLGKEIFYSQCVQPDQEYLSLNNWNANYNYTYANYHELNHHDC
Particulars: protein: recombinant; tags: N-terminal GST; dsDNA, one strand shown. A digest of the protocol:
as §1

The target of assay [14] is ELF4 (Homo sapiens, UniProt Q99607 1-663). Particulars: protein: recombinant; tags: N-terminal GST; dsDNA, one strand shown. A digest of the protocol:
as §1

Assay [15] has as its target T9, ELK4 (Homo sapiens, UniProt P28324-2 1-405).
T9 sequence: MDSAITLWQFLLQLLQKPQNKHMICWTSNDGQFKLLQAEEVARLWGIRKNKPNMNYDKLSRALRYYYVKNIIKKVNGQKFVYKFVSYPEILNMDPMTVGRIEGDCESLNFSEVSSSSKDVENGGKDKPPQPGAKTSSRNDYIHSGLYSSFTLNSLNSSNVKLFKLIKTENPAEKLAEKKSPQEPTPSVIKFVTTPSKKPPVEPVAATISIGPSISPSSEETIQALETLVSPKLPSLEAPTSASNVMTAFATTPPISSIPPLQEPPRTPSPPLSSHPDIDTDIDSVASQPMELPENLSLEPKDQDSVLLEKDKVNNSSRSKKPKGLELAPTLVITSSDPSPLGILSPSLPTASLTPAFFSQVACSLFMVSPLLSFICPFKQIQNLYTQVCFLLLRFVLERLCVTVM
Particulars: protein: recombinant; tags: N-terminal GST; dsDNA, one strand shown. A digest of the protocol: as §1

Assay [16] addresses T10, ETV2 (Homo sapiens, UniProt O00321 1-342).
T10 sequence: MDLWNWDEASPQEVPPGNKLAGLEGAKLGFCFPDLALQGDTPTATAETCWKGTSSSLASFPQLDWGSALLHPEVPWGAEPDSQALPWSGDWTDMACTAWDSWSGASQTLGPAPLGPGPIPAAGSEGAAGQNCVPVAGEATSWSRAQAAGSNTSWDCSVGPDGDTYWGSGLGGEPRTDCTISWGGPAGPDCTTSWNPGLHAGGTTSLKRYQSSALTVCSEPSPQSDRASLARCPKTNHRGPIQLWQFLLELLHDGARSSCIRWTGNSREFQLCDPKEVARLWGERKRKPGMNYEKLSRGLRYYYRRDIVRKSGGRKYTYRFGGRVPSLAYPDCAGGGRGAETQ
To be noted: protein: recombinant; tags: N-terminal GST; dsDNA, one strand shown. The gist of the method:
as §1

Assay [17] deals with T11, ELF3 (Homo sapiens, UniProt P78545 1-371).
T11 sequence: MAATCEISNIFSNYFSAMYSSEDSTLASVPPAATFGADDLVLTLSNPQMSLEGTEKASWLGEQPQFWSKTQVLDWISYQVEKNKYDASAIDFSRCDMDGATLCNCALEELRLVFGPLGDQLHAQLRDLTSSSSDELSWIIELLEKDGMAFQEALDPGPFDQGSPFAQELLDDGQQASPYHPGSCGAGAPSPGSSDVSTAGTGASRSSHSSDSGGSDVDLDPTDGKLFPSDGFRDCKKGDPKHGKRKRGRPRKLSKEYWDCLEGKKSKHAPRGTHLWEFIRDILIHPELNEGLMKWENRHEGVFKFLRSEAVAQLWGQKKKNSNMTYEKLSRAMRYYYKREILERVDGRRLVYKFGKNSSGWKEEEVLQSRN
To be noted: protein: recombinant; tags: N-terminal GST; dsDNA, one strand shown. A digest of the protocol: as §1

The target in assay [18] is ETV1 (Homo sapiens, UniProt P50549 1-477). Particulars: protein: recombinant; tags: N-terminal GST; dsDNA, one strand shown. The gist of the method: as §1
ETV1, sequence (P50549 whole entry): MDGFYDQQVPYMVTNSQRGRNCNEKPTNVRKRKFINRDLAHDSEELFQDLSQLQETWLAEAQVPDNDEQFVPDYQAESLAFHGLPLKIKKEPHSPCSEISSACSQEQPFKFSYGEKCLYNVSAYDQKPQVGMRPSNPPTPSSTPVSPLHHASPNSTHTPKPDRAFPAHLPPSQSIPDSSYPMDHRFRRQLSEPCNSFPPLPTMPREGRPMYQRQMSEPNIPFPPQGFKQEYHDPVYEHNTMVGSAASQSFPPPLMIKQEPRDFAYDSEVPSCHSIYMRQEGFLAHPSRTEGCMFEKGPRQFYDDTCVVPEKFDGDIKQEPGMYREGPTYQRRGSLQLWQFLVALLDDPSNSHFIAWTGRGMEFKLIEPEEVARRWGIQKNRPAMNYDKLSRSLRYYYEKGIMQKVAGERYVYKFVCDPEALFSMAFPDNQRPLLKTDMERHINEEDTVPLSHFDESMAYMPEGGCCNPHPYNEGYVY

ETV5, sequence (P41161 whole entry): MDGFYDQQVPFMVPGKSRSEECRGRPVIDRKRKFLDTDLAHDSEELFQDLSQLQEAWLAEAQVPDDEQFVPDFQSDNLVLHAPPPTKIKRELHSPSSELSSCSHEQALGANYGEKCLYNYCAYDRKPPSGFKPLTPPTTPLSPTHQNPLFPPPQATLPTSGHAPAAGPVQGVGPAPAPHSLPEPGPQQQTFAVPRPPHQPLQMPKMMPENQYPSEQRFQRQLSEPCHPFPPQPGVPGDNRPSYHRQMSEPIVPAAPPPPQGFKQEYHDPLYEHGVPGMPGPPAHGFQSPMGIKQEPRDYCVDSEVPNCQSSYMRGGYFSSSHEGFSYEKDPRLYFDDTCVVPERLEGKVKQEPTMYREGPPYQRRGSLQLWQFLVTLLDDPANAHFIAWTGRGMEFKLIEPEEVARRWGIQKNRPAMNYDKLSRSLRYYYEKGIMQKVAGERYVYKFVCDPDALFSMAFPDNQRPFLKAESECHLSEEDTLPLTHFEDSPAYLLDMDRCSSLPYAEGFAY
ELF4, sequence (Q99607 whole entry): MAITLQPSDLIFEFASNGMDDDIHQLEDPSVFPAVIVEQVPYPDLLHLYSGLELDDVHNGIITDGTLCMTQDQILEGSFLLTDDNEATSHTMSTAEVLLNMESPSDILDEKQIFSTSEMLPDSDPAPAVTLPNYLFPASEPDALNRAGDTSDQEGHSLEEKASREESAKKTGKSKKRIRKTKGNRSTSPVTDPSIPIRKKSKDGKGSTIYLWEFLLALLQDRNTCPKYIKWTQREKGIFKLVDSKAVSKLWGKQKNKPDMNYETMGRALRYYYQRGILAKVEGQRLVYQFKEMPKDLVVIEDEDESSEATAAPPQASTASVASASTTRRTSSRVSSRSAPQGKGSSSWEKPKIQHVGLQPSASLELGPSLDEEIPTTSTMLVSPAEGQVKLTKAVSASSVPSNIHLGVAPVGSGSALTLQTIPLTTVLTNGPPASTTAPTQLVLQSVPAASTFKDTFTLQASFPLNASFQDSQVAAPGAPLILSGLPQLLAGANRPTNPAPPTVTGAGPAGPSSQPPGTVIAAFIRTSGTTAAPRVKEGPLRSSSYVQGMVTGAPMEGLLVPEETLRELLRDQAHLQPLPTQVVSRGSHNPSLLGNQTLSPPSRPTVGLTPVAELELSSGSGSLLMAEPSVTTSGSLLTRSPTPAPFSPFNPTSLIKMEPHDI
SPIB, sequence (Q01892 whole entry): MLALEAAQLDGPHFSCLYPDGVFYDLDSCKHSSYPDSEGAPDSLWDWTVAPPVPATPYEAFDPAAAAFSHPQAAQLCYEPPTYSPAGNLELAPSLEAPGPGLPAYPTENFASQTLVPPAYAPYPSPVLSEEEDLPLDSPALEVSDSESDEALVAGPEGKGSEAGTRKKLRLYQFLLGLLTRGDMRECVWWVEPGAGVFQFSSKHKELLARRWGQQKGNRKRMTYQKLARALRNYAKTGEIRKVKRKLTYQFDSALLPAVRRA
HSF1, sequence (Q00613 whole entry): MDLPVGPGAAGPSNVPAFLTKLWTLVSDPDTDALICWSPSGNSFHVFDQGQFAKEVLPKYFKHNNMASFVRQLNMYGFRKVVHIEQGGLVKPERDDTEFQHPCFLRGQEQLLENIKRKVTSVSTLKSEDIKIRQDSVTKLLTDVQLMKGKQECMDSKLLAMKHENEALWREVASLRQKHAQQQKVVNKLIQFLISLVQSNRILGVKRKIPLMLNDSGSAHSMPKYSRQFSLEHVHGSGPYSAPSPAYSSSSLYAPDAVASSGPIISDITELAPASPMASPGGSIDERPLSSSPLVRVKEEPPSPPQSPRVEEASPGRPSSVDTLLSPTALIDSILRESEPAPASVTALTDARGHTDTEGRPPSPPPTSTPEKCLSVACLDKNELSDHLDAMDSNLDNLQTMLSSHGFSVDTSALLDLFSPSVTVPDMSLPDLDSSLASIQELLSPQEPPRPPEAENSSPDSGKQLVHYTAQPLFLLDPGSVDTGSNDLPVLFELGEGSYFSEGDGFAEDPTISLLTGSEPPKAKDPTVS
ELF1, sequence (P32519 whole entry): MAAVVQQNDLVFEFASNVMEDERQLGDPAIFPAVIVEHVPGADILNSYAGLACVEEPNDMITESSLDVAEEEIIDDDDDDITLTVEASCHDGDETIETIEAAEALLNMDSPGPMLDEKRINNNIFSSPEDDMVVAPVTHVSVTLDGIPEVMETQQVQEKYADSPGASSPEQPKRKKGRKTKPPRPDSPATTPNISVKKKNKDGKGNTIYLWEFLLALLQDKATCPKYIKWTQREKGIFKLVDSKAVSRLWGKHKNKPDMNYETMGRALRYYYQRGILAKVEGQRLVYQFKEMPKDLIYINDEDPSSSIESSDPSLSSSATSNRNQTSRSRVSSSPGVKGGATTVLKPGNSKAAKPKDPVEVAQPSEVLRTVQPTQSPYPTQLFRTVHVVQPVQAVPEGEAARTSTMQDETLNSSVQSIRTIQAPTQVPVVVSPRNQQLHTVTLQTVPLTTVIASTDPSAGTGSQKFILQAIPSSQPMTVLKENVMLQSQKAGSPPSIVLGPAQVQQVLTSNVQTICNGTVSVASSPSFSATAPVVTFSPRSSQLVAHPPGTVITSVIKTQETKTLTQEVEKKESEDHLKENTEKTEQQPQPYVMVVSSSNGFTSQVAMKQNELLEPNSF

With GAACCC, the binding signal in assay [1] is 1.12 fold enrichment (6-mer frequency, TF over GST control); in assay [2], 1.19 fold enrichment (6-mer frequency, TF over GST control); in assay [3], 1.16 fold enrichment (6-mer frequency, TF over GST control); in [4] it was 1.18 fold enrichment (6-mer frequency, TF over GST control); in assay [5], 1.14 fold enrichment (6-mer frequency, TF over GST control); in [6] it was 1.13 fold enrichment (6-mer frequency, TF over GST control). Moreover, the binding signal in assay [7] was 1.16 fold enrichment (6-mer frequency, TF over GST control); in [8] it was 1.06 fold enrichment (6-mer frequency, TF over GST control); in [9] it was 1.19 fold enrichment (6-mer frequency, TF over GST control); in [10] it was 1.17 fold enrichment (6-mer frequency, TF over GST control); in [11], 1.2 fold enrichment (6-mer frequency, TF over GST control); in assay [12], 1.03 fold enrichment (6-mer frequency, TF over GST control). Also, the binding signal is 1.29 fold enrichment (6-mer frequency, TF over GST control) in assay [13]; 1.22 fold enrichment (6-mer frequency, TF over GST control) in [14]; 1.2 fold enrichment (6-mer frequency, TF over GST control) in [15]; 1 fold enrichment (6-mer frequency, TF over GST control) in [16]; 1.05 fold enrichment (6-mer frequency, TF over GST control) in [17]; 1.19 fold enrichment (6-mer frequency, TF over GST control) in assay [18].

The values above are taken from PMC7862700, “An all-to-all approach to the identification of sequence-specific readers for epigenetic DNA modifications on cytosine”.
